The record followed here is PubChem BioAssay AID1159506 (National Center for Advancing Translational Sciences (NCATS), 2015).

The full ranking holds about 59,000 sequences; the median of the read-out is about -0.00055, and the lowest 2% start at about -2. The sample as a whole holds a higher share of the lowest values than the screen did.

The nature of the test: Identification of proteins required for the processing of the EWS-FLI1 nascent transcript.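 Further: robust z of luciferase light less the median z of siRNAs with the same seed.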 Conditions: TC32 Ewing sarcoma NR0B1-luc vs CMV-luc (EWS-FLI1 target promoter against control promoter), 48 h; screened at 20 nM (by protocol). How it is done: Ewing sarcoma (ES) cells depend on the EWS-FLI1 fusion transcription factor for cell survival. Using an assay of EWS-FLI1 activity and genome-wide siRNA screening we have identified proteins required for the processing of the EWS-FLI1 nascent transcript. Parallel genome-wide siRNA-mediated RNAi screens were conducted in Ewing sarcoma TC32 cell lines expressing a luciferase (luc) reporter protein driven by either the promoter of the EWS-FLI1 target gene NR0B1 (TC32-NR0B1-luc) or the CMV promoter (TC32-CMV-luc). Luciferase activity was assessed 48 hours post siRNA-transfection.
Twenty microl of serum-free media containing Lipofectamine RNAiMax (0.05 microl) was added to wells containing siRNA (0.8 pmol). Lipid and siRNA were allowed to complex for 45 min at ambient temperature before addition of 600 cells in RPMI-1640, 20% FBS to yield final transfection mixtures containing 20 nM siRNA in RPMI-1640, 10% FBS. Luciferase expression was measured using OneGlo (Promega, Madison, WI). The genome-wide screening campaign was conducted using Ambion's human genome library version 4.1 (Ambion, Austin TX). This library targets approximately 21000 human genes, three siRNAs per gene. Each siRNA is arrayed in an individual well of a 384-well plate. Parallel transfections were conducted in TC32-NR0B1-luc and TC32-CMV-luc cell lines and luciferase expression (OneGlo, Promega) was assayed 48 h later on a PerkinElmer Envision 2104 Multilabel plate reader (PerkinElmer, Waltham, MA). Qiagen's AllStars Negative control was incorporated on all screening plates for normalization (16 wells per plate). Qiagen, Germantown, MDsiGL4 was incorporated as a positive transfection control (16 wells per plate) on all plates. […] The raw luciferase data for the NR0B1- and CMV-luc screens were normalized and z-score-MAD transformed using standard methods (Chung et al., 2008). The miRNA-like seed sequence of every siRNA was determined and the median z-score for all siRNA sequences with the same seed sequence was calculated. This z-score was subtracted from the z-score associated with each siRNA with that seed sequence to generate a seed-adjusted z-score value (Z) that was used when the results for the three siRNAs corresponding to each gene were compared (Marine et al., 2012)
As for AUAGGUGCGACUCUCAUCC against SYMPK, the seed-corrected z-score was -2.35.

On to UGAGUUUGAACCCAAAAGU against IGFL4, for which the seed-corrected z-score is 1.44. As for UAAUUGACCUGUACGCUCG against GATM, the figure is 0.156; as for UAAAUUUGCCCUGCUCUUG against OR2B11, 0.408; as for UAGGUCAUAACAGAAUGCU against FLNC, -0.156. Consider AGCUUGAUCAUUCUAGUGC against FLJ36777, for which the seed-corrected z-score amounted to 0.325. On to UGAUGCACGAGAAGAAGCC against KCNK3, for which the seed-corrected z-score is -13.5.

As to AAGACUUUCAGACAUUUGU against ZNF181, the seed-corrected z-score was -0.276. On to AAACUCUUUAGGAAAGAUG against POLR2D, for which the seed-corrected z-score was -0.98. As for UUUCUUAGGUGUAUUGACC against PRDX1, the figure is -1.23.

UUCCUCAUGAUUGUCCUCA against GABARAPL1 returned a seed-corrected z-score of -0.0836. As for UGACGUAUAUCAAUGCUCC against RRAGC, the figure is -0.322; as for AAUGGUCUUGUUGGUCUCC against TSNARE1, -2.7. UUGGUUAUCCUCUAUACCC against MTERF3: the seed-corrected z-score is 0.193. For AGACAUAACACUACGAGAC against GBA2 the value was 0.274; for UAUGUCUUCACGCAGCCGC against PI4KAP2, -1.12. Consider UCUGGUUUUUGUACCCGCC against LOC403323, for which the seed-corrected z-score amounted to -0.673.

As to UAUCUGAAGAUCUAGACUC against ZNF280D, the seed-corrected z-score was -0.0696. UGAGGUCCACGAUAUCUAG against PYDC1 registered a seed-corrected z-score of 0.555.

Regarding ACAUGAUCAACUGGUAGUC against TTBK1, the seed-corrected z-score was -4.16.

Consider UUGGGAUAUAUUUAGCGGC against ITGB1BP2, for which the seed-corrected z-score was -2.58. Consider AAAGCCAGGAGUUCCGCUG against GNG8, for which the seed-corrected z-score is -0.7.

UUUCUGACCACGUCUAGCA against PEX11B showed a seed-corrected z-score of 0.368.

In the case of UACGUUCUGAAUCAAGAAG against DENND5A, the seed-corrected z-score was -0.28. As for UCUCUGCUCAAUGUUUUCU against LBH, the figure is -2.25.

In the case of UCCAGUAACAAUUAAUGCC against LRRC37A, the seed-corrected z-score amounted to 0.451. As for UAAGUUGCGAGCGUAGUGG against GAL3ST4, the figure is -3.11; as for UCCGUAUCCAGCUCGUCCU against NXNL1, -1.17. For UCAUAGUCCAGGGUAAGGC against LRP4 the value was -1.11; for UGUUAAACUGCUAAGGAUG against RPRD2, -0.294; for AUUGAUGUAAUCUCCGUCC against PTPN7, -1.34. As for UAAGAUGAUCGUGAACUUG against RPL39L, the figure is 0.982. In turn, UGAAUCAAAUGAUCUGACC against RAB9A registered a seed-corrected z-score of 0.786.

As for UUUGGUCCAAAUUCACUCC against C2orf76, the seed-corrected z-score was -2.66. For UGUACUGUCAGACUAAUGC against MRGPRX3 the value was -0.749; for UUCUUAUAACCAUUGACUG against SLCO1B3, 0.328; for UGUUUAUUAGAAGUGACUC against FOLR2, -0.238. For UAUGUAGCAAAUCACAGUA against TMEM39A the value was 0.421.

For the sequence UCACGUGUAAAGGAUCACG against RTN4IP1, the seed-corrected z-score is 0.0887.

On to AUAGAGGUGAGGGUCAUGC against TGFBI, for which the seed-corrected z-score was -2.38. As for UACAGGUAGGAGUUGUCCU against PRKACG, the figure is 0.0436; as for AAACGAAACAUGACGACAC against RSG1, -0.0435. As for UUUUCUACAGCUCUCACUC against CREB3, the figure is -2.05; as for UAUUCCCUAAUAAAGCAGG against ZMYM5, 0.289. As for UUCCGCAGCAAUGAUAGGC against TMEM132D, the figure is -0.636. With UUUCCGUACAUUGUGGUCC against ATP13A5, the seed-corrected z-score came to 0.276. With UUUGUUGGAACCCAAGAGC against BLID, the seed-corrected z-score was -2.2. In the case of AUCUUUGUUGCGGAGACUG against OR2T34, the seed-corrected z-score was -0.514. For UCAUUGAAGUGCUUAGUGG against RASGRF1 the value was -0.277; for UCCUGGAUACCUAACACCC against USP26, 0.09. As for UCAGGUAGCAGGGUAUUGG against LTA4H, the figure is -0.0663; as for UGGGAUACCCUCCUUGUCU against UBA52, -2.1; as for UGUACUUUAAUAGAGAUAC against MRPS10, -0.197. Turning to AGCUUUUCCAAAACCGUGC against NGDN, the seed-corrected z-score was 2.14. As for UGCCUGGAGAGAGUGUACG against PGLYRP1, the figure is -0.292; as for AGAGGUUGUACAUUCUUCG against SESN2, -2.47; as for AAAGUCUCCAGUUAAUAGC against MRPL46, 1.41. For UUGCAAUUGAAUUCACAGC against SRI, the seed-corrected z-score stood at -0.0706. For UUCCUCGUAGGUCCACUCG against ARID3C, the seed-corrected z-score was -0.393. The sequence AAUGCUAUUACGGUUGAUG against FBXL6 displayed a seed-corrected z-score of -0.269. Take AUAGGUUUCAGAGAGGUGU against CA1: the seed-corrected z-score was 0.901. As for UAAUUGCUGAUAUUCGAGC against EPB41L3, the figure is -0.247. Turning to UUAUAACCACUGACUCUCC against MIPEPP3, the seed-corrected z-score is 0.124. In the case of UCUGCUGAUAGCAAUGGGC against ZNF512B, the seed-corrected z-score was -2.13. As for UUCCGGAUUACACCAGUGC against FAM171A2, the seed-corrected z-score was 0.108. Regarding UAGCAGAUGAGAGACUAUG against MRPS24, the seed-corrected z-score was -0.269. Sequence ACAUGGCUGAUUAAUGUGG against ZNF890P showed a seed-corrected z-score of -0.143.
